In PubChem BioAssay (NCATS):
Where “and” joins values, the source holds several entries; their conditions need not be identical. Equal entries are not always repeated. Results filed as inconclusive are left out. Entries that show only a call come without a potency. Calls of active or inactive are those of the source. The call rests on the fitted dose curve; in most records, active means well fitted inhibition curve with a large enough effect; inconclusive means small, poorly fitted or top-dose-only effect; inactive means flat fitted curve, though single readings scatter.

System: HaCat
Assay: Cytotoxic Profiling of Annotated Libraries Using Quantitative High-Throughput Screening (AID 1296008); further: nearly all actives have a fitted effect of over 60% in size
Conditions: Five cell lines viability, CellTiter-Glo ATP luminescence, 48-72 h; max response: stronger effect = lower value
Procedure, shortened: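 Cytotoxicity was measured as CellTiter-Glo ATP luminescence, read after 10 min at room temperature. Compound treatment of the cells lasted 48 or 72 hr at 37 degrees Celsius in a qHTS format.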
Potency means the concentration at half of the fitted maximal effect.

Row | SMILES | outcome | max response | Potency
1 | CCOC(=O)c1sc(NC(=O)[C@H](C(C)C)n2c(=O)[nH]c3ccccc3c2=O)nc1C | inactive |  | 
2 | O=C(O)c1ccccc1NCCc1ccccc1 | inactive |  | 
3 | COc1cc(O)c2c(c1)C1=C[C@H](O)[C@@H](O)C[C@]1(C)OC2=O |  | -2.92% (inactive) | 
4 | CC[C@]12C=CCN3CC[C@@]4(c5cc([C@@]6(C(=O)OC)C[C@H]7C[C@@H](C(C)(F)F)CN(Cc8c6[nH]c6ccccc86)C7)c(OC)cc5N(C)[C@H]4[C@@](O)(C(=O)OC)[C@@H]1OC(C)=O)[C@@H]32 | inactive |  | 
5 | COC1/C=C/C(C)(O)C(SCC(N)C(=O)O)CC(=O)OC(C)C(C)CC/C=C/1C (stereo unspecified) | inactive |  | 
6 | CN1CCN(c2ccc(C(=O)Nc3n[nH]c4ccc(Cc5cc(F)cc(F)c5)cc34)c(NC3CCOCC3)c2)CC1 |  |  | 18.4 µM (active) and 14.8 µM (active)
7 | C=CC(=O)N1CCN(C(=O)CNc2cc(I)c(Cl)cc2O)CC1 | inactive |  | 
8 | COc1ccc2[nH]c3c(-c4cccc5ccccc45)nccc3c2c1 | inactive |  | 
9 | O=C(N/N=C/c1ccc(O)c(O)c1)c1cc2ccccc2cc1O |  | -0.414% (inactive) | 
10 | CC(C)[C@@H](CS(=O)(=O)C(C)C)N1C(=O)[C@@](C)(CC(=O)O)C[C@H](c2cccc(Cl)c2)[C@H]1c1ccc(Cl)cc1 |  | -29% (inactive) | 
11 | COc1ccc(-n2[nH]c(=O)c3[nH]c4cc(Cl)ccc4c(=O)c3c2=O)c(C)c1 | inactive |  | 
12 | CCCCCCOc1cc2c(cc1N(C)c1ncc(C(=O)O)cn1)C(C)(C)CCC2(C)C | inactive |  | 
13 | CCNC(=O)Nc1ncc(-c2cc(-c3c(C)cc(OC)cc3C)nc(-c3cnccn3)n2)s1 | inactive |  | 
14 | Cc1ccc(N)cc1O | inactive |  | 
15 | CCNCc1nc2c(N)nc3ccccc3c2n1CC(C)(C)O | inactive |  | 
16 | O=C(CO)[C@@H](O)[C@H](O[C@@H]1O[C@H](CO)[C@H](O)[C@H](O)[C@H]1O)[C@H](O)CO |  | -14% (inactive) | 
17 | CCN(Cc1cccnc1)C(=O)CN(c1ccc(OC)nc1)S(=O)(=O)c1ccccc1C | inactive |  | 
18 | Cn1cc(-c2ccc3nnc(Sc4ccc5nn(C)cc5c4)n3n2)cn1 |  | -20.1% (inactive) | 

Row | SMILES | outcome | max response | Potency
19 | CCC(C(=O)O)c1ccc(N2Cc3ccccc3C2=O)cc1 (stereo unspecified) | inactive |  | 
20 | Cc1ccccc1NC(=O)Nc1ccc(CC(=O)N(C)[C@@H](CC(C)C)C(=O)NCC[C@H](NC(=O)[C@@H]2CCCN2S(=O)(=O)c2cc(Cl)cc(Cl)c2)C(=O)O)cc1 | inactive |  | 
21 | C[C@@H]1CCC2C(C)(C)[C@H](O)CC[C@]2(C)[C@@]12Cc1c(O)cc3c(c1O2)CN([C@@H](CCC(=O)O)C(=O)O)C3=O (stereo partly specified) | inactive |  | 
22 | C[C@H]1Oc2cc(cnc2N)-c2c(nn(C)c2C#N)CN(C)C(=O)c2ccc(F)cc21 |  | -103% (inactive) | 
23 | CCOCCOC(=O)/C=C/c1ccc(OC)cc1 |  | -19.2% (inactive) | 
24 | Nc1nc2c(ncn2[C@@H]2O[C@@H]3COP(=O)(O)O[C@H]3[C@H]2O)c(=O)[nH]1 | inactive |  | 
25 | CC1CCCCN1S(=O)(=O)c1ccc(N2CCCC2=O)cc1 (stereo unspecified) |  | -10.9% (inactive) | 
26 | Cc1ccc(-c2c(C(=O)CF)n(CCCO)c3ncnc(N)c23)cc1 |  | 4.6% (inactive) | 
27 | O=C(O)[C@H](Cc1ccc(Nc2nccc3ccncc23)cc1)NC1=C(Br)C(=O)C12CCCCC2 | inactive |  | 
28 | COC(=O)CC(C)(O)CC(=O)OCc1ccc(O[C@@H]2O[C@H](CO)[C@@H](O)[C@H](O)[C@H]2O)cc1 (stereo partly specified) |  | 2.19% (inactive) | 
29 | O=C(O)c1c(O)c(-c2ccccc2)nc2ccccc12 | inactive |  | 
30 | COc1ccc(N(C)c2nc(C)nc3ccccc23)cc1 | inactive |  | 
31 | Cc1cccc(-c2[nH]c(Cc3cccc(C(N)=O)c3)nc2-c2ccc3nccnc3c2)n1 | inactive |  | 
32 | Nc1ccccc1N |  | 3.79% (inactive) | 
33 | c1ccc(-c2csc(N3CCOCC3)n2)cc1 |  | -7.34% (inactive) | 
34 | CC(=O)O[C@@H]1[C@@H](O)[C@H](O[C@H]2CC[C@]34C[C@]35CC[C@]3(C)[C@@H]([C@@]6(C)CC[C@@H](C(C)(C)O)O6)[C@@H](O)C[C@@]3(C)[C@@H]5C[C@H](O[C@@H]3O[C@H](CO)[C@@H](O)[C@H](O)[C@H]3O)[C@H]4C2(C)C)OC[C@H]1O | inactive |  | 
35 | C=C1C[C@@]23CCC4[C@@](C)(CCC[C@@]4(C)C(=O)OC)C2CC[C@@H]1C3 (stereo partly specified) | inactive |  | 
36 | CC(C)N(CCCCOCC(=O)NS(C)(=O)=O)c1cnc(-c2ccccc2)c(-c2ccccc2)n1 | inactive |  | 
